# MARV entry inh = blocks Marburg virus binding to or entry into cells | Marburg virus pseudotyped entry inhibition, cell reporter | Potency, µM (highest dose often 37.8 µM), for inactives: top-dose activity change, negative = inhibition, usual class: inhibitors | actives 1.8% (n = 300,000); calls by dose curve; tested in HEK293 cells
# FMDV antiviral = antivirals against foot and mouth disease virus; FMDV antiviral cell-based qHTS; Potency, µM (titrated, usually from 57.9 µM), for the others: at the top dose activity change, negative = inhibition, usual class: inhibitors; actives 1.2% (n = 410,000); calls by dose curve; tested in HEK293T cells; further: read-out not given here; nearly all actives have a fitted effect of over 45% in size
# Vaccinia mCherry = inhibitors of vaccinia virus infection (mCherry reporter signal); Vaccinia virus mCherry reporter infection, fluorescence; Potency, µM (doses to about 36.5 µM), inactives show at the highest dose activity change, negative = inhibition, actives largely listed as inhibitors; actives 0.63% (n = 310,000); calls by dose curve; tested in A549 cells; further: nearly all actives have a fitted effect of over 35% in size
# VACV Venus inh = inhibitors of vaccinia virus (Venus reporter). Vaccinia virus Venus reporter expression, fluorescence. Potency, µM (top dose mostly 36.5 µM), for the others: at the highest dose activity change, negative = inhibition, hits mostly inhibitors. AID 720580. actives 0.46% (n = 330,000); calls by dose curve; tested in A549 cells; further: nearly all actives have a fitted effect of over 30% in size
# LASV entry inh = Lassa virus entry inhibition | Lassa virus pseudotype entry inhibition, cell reporter | Potency, µM (series often up to 37.9 µM), for the others: top-dose activity change, negative = inhibition, actives largely listed as inhibitors | actives 1.2% (n = 300,000) | AID 540256; calls by dose curve; tested in HEK293 cells; further: nearly all actives have a fitted effect of over 50% in size
# Numbers without * were called inactive; i = inactive; ? = inconclusive; nt = not tested or not shown; [ ] = remark or other dose. Compounds with a hit are over-represented: about 3.2% of the library has one in this group of screens. On the % scale 0 is the no-effect control and ±100 the full control effect; potency means the concentration at half of the fitted maximal effect.
SMILES,MARV entry inh,FMDV antiviral,Vaccinia mCherry,VACV Venus inh,LASV entry inh
CCCCOc1ccc(CS[C@@H](CC(=O)O)C(=O)O)cc1,4.6%,nt,nt,nt,nt
CCOc1c(Br)cc(CNc2ccc(N3CCOCC3)cc2)cc1OC,nt,-15.3%,?,0.0%[7.34 µM],nt
CC1=C(C(=O)Nc2ccccc2)C(c2ccc(C(=O)O)cc2)n2ncnc2N1 (stereo not given),nt,-17.9%,-16.3%,-6.8%,24.6%[46.1 µM]
CCn1c(-c2ccccc2F)nc2cc(NC(C)=O)cc(C(=O)N(C)Cc3cn(C)nc3C)c21,nt,-9.9%,2.4%,-6.7%,nt
CCOC(=O)C1CCCN(C(=O)c2cc(Nc3ccc(OC)c(OC)c3)nc3ccccc23)C1 (stereo not given),11.2µM*,?,-19.7%,-17.1%,-15.2%
Cn1c(=O)c2c(nc(SCCN3CCOCC3)n2C)n(C)c1=O,nt,-10.4%,nt,nt,nt
Cc1cc(NC(=O)COc2ccc(N(C)S(=O)(=O)c3ccccc3)cc2)no1,3.0%,-21.5%,-7.1%,-2.3%,-5.7%
CCOC(=O)c1cnc2ccc(OCC)cc2c1NCCc1ccc(OC)c(OC)c1,?,28.2µM*,-10.8%[7.34 µM],-15.3%[7.34 µM],?
O=C(Nc1cccc2ccccc12)OC1C=CS(=O)(=O)C1 (stereo not given),-20.9%,-16.6%,11.2µM*,?,-18.0%
CCC1(c2ccc(Cl)cc2)NC(=O)N(Cc2ccc(C(=O)OC)cc2)C1=O (stereo not given),8.91µM*,?,i,-7.5%,?
COC(=O)c1ccc(NC(=O)COc2ccc(N(C)S(=O)(=O)c3ccc(C)cc3)cc2)cc1,9.1%,?,-9.1%,-23.3%,-18.3%
Cc1cccc(NC(=O)CSc2nc3ccccc3nc2N2CCOCC2)c1C,-17.1%[46.1 µM],-25.0%,-3.7%,-6.3%,?
COc1ccc([C@]23Cc4c(ccc5ccccc45)[C@H](O2)C2=C(CCCC2=O)O3)cc1,-21.5%[14.2 µM],nt,nt,nt,nt
COc1ccc(NC(=O)c2ccccn2)cc1,?,11.2µM*,nt,-12.4%,?
Cc1cccc(C(=O)N[C@H](C(=O)Nc2nnc(C3CC3)s2)C(C)C)c1,19.7%,0.0%,-14.1%,-13.7%,8.4%
C[C@@H]1CN([C@@H](C)CO)S(=O)(=O)c2ccc(C#CC3CCCCC3)cc2O[C@@H]1CN(C)Cc1cccnc1,nt,-14.2%,?,10µM*,nt
O=C(N/N=C/c1ccccc1F)c1cc2c(ccc3ccccc32)o1,nt,-5.5%,nt,nt,nt
COc1cccc2ccc(CC(O)(c3ccccc3)c3ccccc3)nc12,nt,-8.1%,i,-17.0%,nt
CN1CCc2cccc3c2[C@H]1Cc1ccc(O)c(O)c1-3,-26.8%,?,i,-22.0%,?
COc1cccc(-c2nc(N3CCN(C)CC3)c3ccccc3n2)c1O,?,8.3%,10µM*,?,?
CCOC(=O)C1CCCN(C(=O)c2ccc3c(c2)sc2nc(-c4ccc(C)cc4C)cn23)C1 (stereo not given),nt,?,-5.7%,-10.5%,0.6%[46.1 µM]
Cc1cccc(CN2CCN(C(=O)CN(C)C(C)C(=O)Nc3ccc(C(N)=O)cc3)CC2)c1 (stereo not given),nt,-2.1%,nt,nt,nt
O=C(N/N=C/c1sc2ccccc2c1O)c1cccc2ccccc12,14.1µM*,27.7%,?,?,?
CCOc1ccc(Oc2ccccc2NC(=O)CSCC(=O)Nc2cc(C)on2)cc1,?,?,-6.6%,-28.0%,?
COc1ccc(C(=O)NCCSc2ccccn2)cc1,?,?,nt,-38.0%,14.1µM*
SMILES,MARV entry inh,FMDV antiviral,Vaccinia mCherry,VACV Venus inh,LASV entry inh
NS(=O)(=O)c1ccc(N=Nc2c(O)[nH]c3ccc(C(=O)NCCc4cnc[nH]4)cc23)cc1,nt,nt,nt,nt,4.99µM*
O=[N+]([O-])c1ccc(/C=N/Nc2ccnc3cc(Cl)ccc23)o1,?,22.4%,15.8µM*,?,-16.1%[46.1 µM]
CCOC(=O)c1cnc2c(C(F)(F)F)cccc2c1N1CCOCC1,-24.0%,31.6µM*,nt,-29.9%,-3.7%
CCCCCCSc1ccc(-c2nc3ccc(C)cn3c2NCc2ccccc2)cc1OC,nt,-1.1%,?,-20.1%,nt
CC(=O)OC[C@H]1O[C@H](CC=NO[C@H](C)CN2CCCCc3nc(C)c(C)cc32)C=C[C@@H]1OC(C)=O,-20.6%[14.2 µM],nt,nt,nt,nt
CO[C@@]12[C@H](COC(N)=O)C3=C(C(=O)C(C)=C(N)C3=O)N1C[C@@H]1N[C@@H]12,nt,-13.0%,?,?,nt
Cc1ccc(C(=O)N2N=C(c3ccccc3O)CC2c2ccccc2)cc1 (stereo not given),0.6%[46.1 µM],0.0%,i,-1.0%,6.1%[46.1 µM]
O=C(c1cc(COc2ccc(F)c(F)c2)on1)N1CCN(C2CCCCC2)C(=O)C1,nt,1.3%,nt,nt,nt
CCC(C)C(=O)N1CCc2cc(-c3csc(N)n3)ccc21 (stereo not given),?,13.4%,?,?,-2.8%
N#Cc1c(N)nc(Sc2ccc(Cl)cc2)c(C#N)c1-c1ccccc1Cl,?,28.2µM*,?,-29.1%,?
COc1ccc(-n2c(C)cc(C(=O)CCl)c2C)cc1,nt,28.2µM*,nt,nt,nt
CCOc1ccc(C(=O)Nc2ccc3nc(Nc4cccc(C(F)(F)F)c4)cc(C)c3c2)cc1OCC,nt,0.0%,2.9%,-5.7%,-0.2%[46.1 µM]
CSc1ccc2c(c1)C(N1CCN(C)CC1)Cc1ccc(F)cc1S2 (stereo not given),nt,-22.4%,nt,nt,nt
Cc1cc(/C=N/n2cnnc2)c(C)n1-c1ccc(OCc2ccc(Cl)cc2Cl)cc1,8.91µM*,-46.2%,nt,?,7.08µM*
CCc1nnc(NC(=O)CSc2nc3cccnc3n2C2CCCCC2)s1,2.51µM*,?,-20.0%,-9.6%,5.62µM*
CCOc1ccc(OCc2cccc(C(=O)Nc3ccc(CN4CCCCC4)cc3)c2)cc1,6.51µM*,0.0%,?,?,?
COc1cccc(C(=O)Nc2ccc(Oc3cccc(C(F)(F)F)c3)nc2)c1,8.91µM*,-23.3%,i,?,?
COc1cc(/C=C/C(=O)c2c(O)cc(C)oc2=O)cc(OC)c1O,-19.8%,14.1µM*,67.9%,58.6%,-0.4%
CSCC[C@@H](C(=O)NCCCCCCCCCCC(=O)N1CCN(C(=O)OC(C)(C)C)CC1)n1cc(CCO)nn1,nt,?,-1.8%,-21.2%,nt
COc1ccc2c(c1)CC(N1CCN(C)CC1)c1cc(OC)ccc1S2 (stereo not given),3.98µM*,?,?,?,?
COc1ccccc1N(C(=O)c1snc(C(N)=O)c1N)C(C(=O)NCc1ccccc1)c1ccc(O)cc1 (stereo not given),-21.3%[46.1 µM],-9.1%,-14.1%,3.7%,4.47µM*
Cc1ccc(OCC(=O)c2cc(C)n(CC(F)(F)F)c2C)c([N+](=O)[O-])n1,-3.0%[46.1 µM],-22.4%,i,-17.7%,-22.3%[46.1 µM]
Cc1cc(/C=C2\C=Cc3ccccc32)cc(C)c1N,nt,nt,17.3%,-21.1%,nt
